Assay results reported in paper PMC5540273 (PLoS ONE, 2017).

The compounds below were run on RPS6KA4(Kin.Dom.1-N-terminal). Settings: concentration: 1 μM, replicates: in singlicate; n = 1.
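Further: KINOMEscan kinase panel screen.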

| Compound | %Inh |
| --- | --- |
| Cl.O=S(=O)(c1cccc(F)c1)c1ccc(Nc2ncnc3cc(Br)sc23)cc1Cl [GSK306886] | 16% |
| O=C(NCCCN1CCCC1=O)c1cnc(NCc2cc(Cl)ccc2Cl)nc1NC1CCNCC1 | 15% |
| Cl.Cn1ccc(-c2cccc(Nc3ccnc4cc(-c5nccs5)ccc34)c2)n1 [GW525701] | 0% |
| CC(C)(C)OC(=O)NC1CCCN(c2cc(-c3ccc4c(N)n[nH]c4c3)nc(N)n2)C1 (stereo not drawn) [GSK2286096] | 0% |
| Cn1ccc2ncnc(Nc3ccc(Oc4cccc(Cl)c4)c(Cl)c3)c21 | 0% |
| O=C(Nc1ccccc1)Nc1ccc(Oc2ccc3nccn3n2)cc1 | 50% |
| CSc1nn2c(=O)cc(N3CCOCC3)nc2n1Cc1cccc(Cl)c1Cl [GSK2347225] | 17% |
| COC(=O)c1cccc(NC(=O)NCCNc2ccnc(Nc3ccc(F)cc3)n2)c1 [GSK1379883] | 23% |
| CCn1c(-c2ccncc2)nc2cnccc21 [SB-735216] | 0% |
| Fc1cccc(COc2ccc(Nc3ncnc4cc[nH]c34)cc2Cl)c1 | 9% |
| O=C(Nc1n[nH]c2nc(-c3ccco3)c(Br)cc12)c1ccc(CN2CCCC2)cc1.O=C(O)[C@H](O)[C@@H](O)C(=O)O [SB-742352] | 10% |
| CCC(CC)(CC)n1cnc2c(N)ncnc21 [SKF-97620] | 24% |
| O=C(CCO)NCCn1ccc2ncnc(Nc3ccc(Oc4cccc(C(F)(F)F)c4)c(Cl)c3)c21 | 18% |
| OCCOCCn1ccc2ncnc(Nc3ccc(Oc4cccc(Cl)c4)c(Cl)c3)c21 | 17% |
| Clc1cccc(-c2nc(Nc3ccncc3)c3ccccc3n2)c1 [GW873004] | 51% |
| COc1ccc(NC(=O)c2ccc(-c3cc(-c4nnc(C)o4)ccc3C)cc2)cc1 [GW595885] | 0% |
| O=C(Nc1ccccc1F)NC1CCN(c2ccnc(Nc3ccc(F)cc3)n2)C1 (stereo not drawn) [GSK1379722] | 6% |
| Nc1nc(-c2ccc3c(N)n[nH]c3c2)cc(N2CCCCC2)n1 [GSK2228768] | 4% |

| Compound | %Inh |
| --- | --- |
| CN1CCC(n2cnc(-c3ccc(F)cc3)c2-c2ccnc(NC3CCNCC3)n2)CC1 [SB-229482] | 14% |
| Clc1cc(Nc2ncnc3cc[nH]c23)ccc1OCc1ccccn1 | 9% |
| COc1cc2c(Nc3cccc(NC(=O)c4ccccc4)c3)ncnc2cc1OCCCN1CCOCC1 [GSK223810] | 9% |
| CCc1nc(-c2cccc(N(C)S(=O)(=O)c3ccccc3)c2)c(-c2ccnc(Nc3ccc(N4CCN(C(C)=O)CC4)nc3)n2)s1 [GSK1645895] | 0% |
| Cc1ccc(O)cc1Nc1cc(C(F)(F)F)nc2ccc(-c3ccncc3)cc12 [GW630823] | 8% |
| c1ccc(-c2ccc3c(-c4ccnc(Nc5ccc6c(c5)OCCO6)n4)cnn3n2)cc1 [GW818941] | 33% |
| CSc1ccc(NC2=C(c3ccccc3Cl)C(=O)NC2=O)cc1 [SB-342411] | 0% |
| CS(=O)(=O)CCNCc1ccc(-c2ccc3ncnc(Nc4ccc(OCc5ccccc5)c(Cl)c4)c3c2)o1.Cl [GW574783] | 32% |
| COc1cc2ncnc(Nc3ccc(OCc4ccccc4Br)c(Cl)c3)c2cc1OC.Cl [GI261590] | 9% |
| CC(C)N1CCC(n2cnc(-c3ccc(F)cc3)c2-c2ccnc(N)n2)CC1 [SB-223132] | 14% |
| Cn1cc(-c2ccc3c(c2)CCN3C(=O)Cc2cccc(C(F)(F)F)c2)c2c(N)ncnc21 [GSK2606414] | 16% |
| COc1ccc(Nc2nccc(N3CCC(NC(=O)c4cccc(NC(C)=O)c4)C3)n2)cc1 (stereo not drawn) [GSK1379732] | 21% |
| Nc1nc(-c2ccc3c(N)n[nH]c3c2)cc(N2CCC[C@@H](C(=O)Nc3ccccc3)C2)n1.O=C(O)C(F)(F)F.O=C(O)C(F)(F)F [GSK2288359] | 0% |
| CN1c2ccc(-c3ccc(C(=O)NCCO)cc3)cc2-c2[nH]ncc2S1(=O)=O | 25% |
| N#Cc1ccc(Oc2ccc(Nc3ncnc4cc[nH]c34)cc2Cl)cc1 | 0% |
| Cl.c1ccc(Cn2ncc3cc(Nc4ncnc5ccccc45)ccc32)cc1 [GW273749] | 3% |
| Nc1nccc2scc(-c3ccc4c(c3)CCN4C(=O)Cc3cc(F)ccc3F)c12 [GSK2587663] | 14% |
| Nc1nc(-c2cccnc2)c(-c2ccnc3ccccc23)s1 [GW684083] | 0% |
